Drawing on PubChem BioAssay (EPA / NIEHS), this text covers outcome and AC50 for two compounds.

Broadly, the AC50 is the midpoint of the concentration-response curve, whichever way the signal moves.

Holding throughout (details): actives raise or lower the signal
Assay [1] is described as follows: CEETOX_H295R_11DCORT_noMTC: CeeTox H295R High-throughput Steroidogenesis Assay for 11-Deoxycortisol (11DCORT), maximum tolerated concentration (MTC) filtered results only (AID 2283911). On the procedure:
CEETOX_H295R is a cell-based, multiplexed-readout assay that uses H295R, a human adrenal gland cell line, with measurements taken at 48 hours after chemical dosing in a 96-well plate.CEETOX_H295R_11DCORT_noMTC is one of 12 assay component(s) measured or calculated from the CEETOX_H295R assay (11 hormones and 1 viability assay). It is designed to make measurements of hormone induction, a form of inducible reporter, as detected with absorbance signals by HPLC-MS-MS technology. The concentrations for these components have not been pre-filtered for the maximum tolerated concentration (MTC) based on the MTT assay (_noMTC).Data from the assay component CEETOX_H295R_11DCORT_noMTC was analyzed into 1 assay endpoint. This assay endpoint, CEETOX_H295R_11DCORT_noMTC, was analyzed with bidirectional fitting relative to DMSO as the negative control and baseline of activity. […]
Cell culture and media preparation procedures were conducted in accordance with OECD Test No. 456 guidelines, with minor modifications. […] For steroid quantification, media samples were shipped to OpAns, LLC (Durham, NC) on dry ice, and samples were thawed to room temperature prior to liquid-liquid extraction. […] Steroid hormones were separated by HPLC, eluted using a reverse phase C18 gradient with electrospray positive ionization, followed by quantification by tandem mass spectrometry (MS/MS). […]

Assay [2] is described as follows: CEETOX_H295R_ANDR_noMTC: CeeTox H295R High-throughput Steroidogenesis Assay for Androstenedione (ANDR), maximum tolerated concentration (MTC) filtered results only (AID 2283915). The method in brief: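 H295R cells, passage 10 or below, prestimulated 48 h with 10 uM forskolin, then exposed 48 h to chemical in 0.1% DMSO. Medium androstenedione extracted with MTBE, quantified by HPLC-MS/MS; concentrations not MTC-filtered; bidirectional fit versus DMSO.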

A short description of assay [3]: CEETOX_H295R_CORTISOL_noMTC: CeeTox H295R High-throughput Steroidogenesis Assay for Cortisol, maximum tolerated concentration (MTC) filtered results only (AID 2283916). The essentials:
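Cortisol secretion measured by LC-MS/MS after 48 h chemical treatment (final 0.1% DMSO) of forskolin-primed (10 uM, 48 h) H295R cells; gain or loss fitted relative to DMSO, without maximum-tolerated-concentration filtering.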

A short description of assay [4]: CEETOX_H295R_CORTIC_noMTC: CeeTox H295R High-throughput Steroidogenesis Assay for Corticosterone (CORTIC), maximum tolerated concentration (MTC) filtered results only (AID 2283917). The method in brief:
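Following OECD 456 with minor changes, H295R cultures received 10 uM forskolin for 48 h, then test chemical at 0.1% DMSO for 48 h. Media steroids were extracted and measured by LC-MS/MS.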

The nature of assay [5]: CEETOX_H295R_DOC_noMTC: CeeTox H295R High-throughput Steroidogenesis Assay for DOC, maximum tolerated concentration (MTC) filtered results only (AID 2283918). The essentials:
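11-Deoxycorticosterone secreted by human adrenal H295R cells quantified by HPLC-MS/MS after 48 h chemical exposure (0.1% DMSO), following 48 h 10 uM forskolin prestimulation. Concentrations not filtered by MTT-derived MTC; bidirectional fitting.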

Calls of active or inactive are those of the source. Rule for the calls: active = hit-call score of the fitted dose curve at least 0.9, where 1 is the maximum; inactive = score below 0.9.

Consider `CC(C)=CCC/C(C)=C\CO`, for which the result in assay [1], in assay [2] and in assay [5] was inactive. The AC50 in assay [3] was 61.5 µM (active); in assay [4] it was 57.7 µM (active).
Take `CCCCC(CC)COC(=O)c1ccc(C(=O)OCC(CC)CCCC)cc1` (stereo unspecified): the result in assay [2] was inactive.
